# From PubChem BioAssay
# Active and inactive are the calls of the source. Unless noted, the rule behind the calls is not given here.
# Legend:
# [1] = test system: XIP peptide (Xip251-270) binding; assay: XIP fragment 251-270 binding compounds – biochemical, small-molecule microarray, fluorescence 635/667 nm, 0.1 µg/mL protein, primary screen (AID 1182); details: fluorescent protein binding, 635 nm, higher = more signal, called active from +8 up or from −8 down
# XIP peptide (Xip251-270) = assay: compounds binding XIP fragment 251-270 – biochemical, small-molecule microarray, fluorescence 635/667 nm, 0.5 µg/mL protein, primary screen (AID 1183); details: fluorescence 635 nm, higher = more signal
# [2] = blood-stage malaria parasite viability loss – strain 3D7, DAPI fluorescence, 100 nL, primary screen (AID 1184);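 note: parasites grown inside human red blood cells in medium with human serum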; details: P. falciparum 3D7 growth, 3 d, higher = more signal
# [3] = target: Homeobox protein Hox-A13 (Mus musculus) (UniProt Q62424); assay: disruptors of Hoxa13 oligonucleotide interaction – biochemical, fluorescence polarization, labeled oligonucleotide, primary screen (AID 1185); details: Hoxa13:DNA binding, 15 min, higher = more signal, called active from +8 up or from −8 down
# Sequence of Homeobox protein Hox-A13 (Mus musculus) (Q62424 whole entry, looked up): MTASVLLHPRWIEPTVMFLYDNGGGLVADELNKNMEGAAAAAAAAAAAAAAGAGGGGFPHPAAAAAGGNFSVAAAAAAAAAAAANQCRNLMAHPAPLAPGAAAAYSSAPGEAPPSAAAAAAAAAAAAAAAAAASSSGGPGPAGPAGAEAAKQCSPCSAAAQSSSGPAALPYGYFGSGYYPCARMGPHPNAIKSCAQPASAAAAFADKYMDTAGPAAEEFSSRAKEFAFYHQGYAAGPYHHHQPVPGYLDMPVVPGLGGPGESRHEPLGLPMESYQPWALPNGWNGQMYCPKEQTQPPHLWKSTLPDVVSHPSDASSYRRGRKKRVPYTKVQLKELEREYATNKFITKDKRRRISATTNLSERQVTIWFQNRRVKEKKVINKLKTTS
# [4] = blockers of DNA damage checkpoint Chk1 activation – imaging, HeLa, hydroxyurea, phospho-Chk1 antibody, percent positive cells, primary screen (AID 1186); details: hydroxyurea-induced phospho-Chk1 immunofluorescence imaging, higher = more signal
# [5] = blockers of DNA damage checkpoint Chk1 activation – imaging, HeLa, hydroxyurea, phospho-Chk1 nuclear intensity, primary screen (AID 1187); details: hydroxyurea-induced phospho-Chk1 immunofluorescence imaging, higher = more signal
SMILES,composite z-score [1],composite z-score (XIP peptide (Xip251-270)),z-score [2],z-score [3],z-score [4],z-score [5]
COC(=O)C(CC#Cc1ccc2c(c1)[C@]1(C(=O)N2)[C@H](c2ccccc2OCCO)N2[C@H](c3ccccc3)[C@H](c3ccccc3)OC(=O)[C@H]2[C@@H]1C(=O)N1CCN(c2ncccn2)CC1)C(=O)OC,-0.0996 (inactive),0.539,-2.27,-1.41 (inactive),0.0162 (inactive),-0.581 (inactive)
C#CCN(C(=O)OC(C)(C)C)[C@H](CO)c1ccccc1,-0.235 (inactive),-0.182,-0.333,-3.85 (inactive),-0.306 (inactive),-0.368 (inactive)
C[C@H]1C2[C@H](Cc3ccccc3)NC(=O)[C@]23C(=O)N[C@@H](Cc2ccccc2)C(=O)N2CCC[C@H]2C(=O)NC/C=C/CC/C=C/C3[C@@H]2O[C@]12C (stereo partly specified),0.182 (inactive),0.457,-2.99,-7.13 (inactive),-0.234 (inactive),-0.437 (inactive)
COC(=O)[C@]1(Cc2ccccc2N=[N+]=[N-])N=C(c2ccc(OCCCO)cc2)O[C@@H]1c1ccccc1CN=[N+]=[N-],0.11 (inactive),0.729,-1.96,-1.15 (inactive),-0.446 (inactive),-0.437 (inactive)
O=C1C[C@@](C(=O)NCC(F)(F)F)(c2ccc([N+](=O)[O-])cc2)[C@@H](c2ccc(CO)cc2I)N1CC12CC3CC(CC(C3)C1)C2,2.08 (inactive),0.797,-1.23,-2.47 (inactive),-0.353 (inactive),-0.245 (inactive)
COCCOC(=O)N1C(=O)[C@@]2(c3cc(C#CCNC(N)=O)ccc31)[C@H](c1ccc(O)cc1)N1[C@H](c3ccccc3)[C@H](c3ccccc3)OC(=O)[C@H]1[C@@H]2C(=O)N1CCc2cc(OC)c(OC)cc2C1,-0.0561 (inactive),0.329,-0.0011,-1.73 (inactive),0.0017 (inactive),-0.0878 (inactive)
CC1C2C(CCCO)=CC(C3C(=O)N(C(N)=O)C(=O)C23)N1Cc1cccc(OC(F)(F)F)c1 (stereo unspecified),1.51 (inactive),0.256,-0.128,-7.99 (inactive),0.37 (inactive),0.181 (inactive)
C=CC[C@]1(C(=O)NCCN2CCOCC2)N=C(c2ccc(OCCCO)cc2)O[C@H]1c1ccccc1,0.212 (inactive),0.492,-0.188,-6.22 (inactive),-0.116 (inactive),0.106 (inactive)
CC1CC/C=C\[C@H]2OC34C=CCN(C(C)C)C(=O)[C@H]3N(C(C)CO)C(=O)[C@@H]4C2C(=O)O1 (stereo partly specified),-0.275 (inactive),0.384,-0.577,-5.82 (inactive),-0.829 (inactive),-0.249 (inactive)
C=CCOC(=O)[C@@H]1[C@H]2C(=O)O[C@H](c3ccccc3)[C@H](c3ccccc3)N2[C@H](c2ccc(OCCOC(=O)[C@H]3C[C@H]4C(=O)N[C@@H](CCCCN(C)C)C(=O)N4[C@H]3c3cccc(OCCO)c3)cc2)[C@@]12C(=O)Nc1ccccc12,0.876 (inactive),0.686,-0.405,-1.64 (inactive),-0.224 (inactive),-0.375 (inactive)
COc1ccc(C(=O)Nc2cccc(CN3C(=O)[C@]4(O[C@H](CC(=O)N(CCO)Cc5ccccc5)[C@@H]([Si](C)(C)c5ccc(OC)cc5)[C@@H]4C)c4ccccc43)c2)cc1,0.256 (inactive),0.572,-2.49,-0.179 (inactive),-0.571 (inactive),0.0153 (inactive)
